Source: PubChem BioAssay (NCATS)
Results filed as inconclusive are left out. Activity calls are given as the source filed them. Calls come from the whole dose curve; as a rule, active = well fitted curve in the direction sought with a large enough effect; inconclusive = small, poorly fitted or top-dose-only effect, or another doubt; inactive = no such curve, though single readings can be large; an effect the other way counts as inactive or inconclusive.

Legend:
MKL-1 = experiment: qHTS assay to identify novel small-molecules to repurpose for Merkel cell carcinoma treatment (AID 1296009); details: MCC and control cell lines, CellTiter-Glo viability, 72 h; series mostly up to 46 µM; note: nearly all actives have a fitted effect of over 60% in size; note: potency is the fitted concentration of half-maximal effect
Outline: (§1)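 Cell viability, measured as CellTiter-Glo luminescence, was normalized between DMSO and no-cell wells. The cells had been exposed to 8- or 11-point compound dilutions for 72 hr at 37 degree celsius.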

MKL-2 = experiment: as above; details: MCC and control cell lines, CellTiter-Glo viability, 72 h; series mostly up to 46 µM
Outline: as §1

UISO = experiment: as above; details: MCC and control cell lines, CellTiter-Glo viability, 72 h; series mostly up to 46 µM
Outline: as §1

WaGa = experiment: as above; details: MCC and control cell lines, CellTiter-Glo viability, 72 h; series mostly up to 46 µM
Outline: as §1

C33A = experiment: Primary qHTS to identify gynecologic anti-cancer compounds using libraries of approved drugs and bioactive compounds (AID 1345084); details: Gynecologic cancer cell panel viability, ATPlite luminescence, 48 h; series mostly up to 57.5 µM; note: nearly all actives have a fitted effect of over 55% in size
Outline: (§2)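 Cells, 1,000 per well, were allowed to settle for 16 h at 37 C before compound addition. Five concentrations were tested for 48 h, and viability was read by ATPlite luminescence after 15 min at room temperature.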

CAOV3 = experiment: as above; details: Gynecologic cancer cell panel viability, ATPlite luminescence, 48 h; series mostly up to 57.5 µM
Outline: as §2

CASKI = experiment: as above; details: Gynecologic cancer cell panel viability, ATPlite luminescence, 48 h; series mostly up to 57.5 µM
Outline: as §2

Es-2 = experiment: as above; details: Gynecologic cancer cell panel viability, ATPlite luminescence, 48 h; series mostly up to 57.5 µM
Outline: as §2

HeLa = experiment: as above; details: Gynecologic cancer cell panel viability, ATPlite luminescence, 48 h; series mostly up to 57.5 µM
Outline: as §2

Measured: Potency

COc1nccc(-c2c(-c3ccc(F)cc3)ncn2C2CCNCC2)n1
inactive: all assays above

Nc1nc(Cl)nc2c1ncn2[C@@H]1O[C@H](CO)[C@@H](O)[C@H]1F
active: MKL-1 0.0132 µM
inactive: WaGa

COc1cc2c(cc1Cc1cccc(Cl)c1F)c(=O)c(C(=O)O)cn2[C@H](CO)C(C)C
active: MKL-2 18.7 µM

Cc1ccccc1C(=O)c1ccc(Nc2ccc(Br)cc2N)cc1Cl
inactive: MKL-1 | CAOV3 | Es-2 | HeLa

CCn1c(-c2nonc2N)nc2cncc(CNC3CCNCC3)c21
not listed: MKL-2 | WaGa | C33A
inactive: all other assays above

O=C(NC[C@H](O)CO)c1ccncc1Nc1ccc(I)cc1F
inactive: UISO | WaGa
active: MKL-2 6.62 µM
